# Reference: PubChem BioAssay (NCI)
# This is part of a sample that, as a whole, favours compounds with a hit. Of some 83,000 tested, about 20% had one in any assay.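 Cell lines were cultured in 96-well plates, exposed to a single compound concentration, and assessed for percent growth 48 hours later.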 Values without a mark were called inactive. Active and inactive are the calls of the source. The calls were made as follows: active = growth percent below 10; inactive = the rest.
# What was measured:
# Assay in all cases: NCI-60 one-dose screen, 48 h (100 = growth as untreated, 0 = no growth, -100 = all killed)
# Conditions in all cases: 10 µM unless noted
# SK-MEL-2 melanoma = test system: SK-MEL-2 melanoma
# EKVX NSCLC = test system: EKVX NSCLC
# SN12C renal = test system: SN12C renal
# UO-31 renal = test system: UO-31 renal
# TK-10 renal = test system: TK-10 renal
# ACHN renal = test system: ACHN renal
# CAKI-1 renal = test system: CAKI-1 renal
# A498 renal = test system: A498 renal
# MOLT-4 leukemia = test system: MOLT-4 leukemia
# CCRF-CEM leukemia = test system: CCRF-CEM leukemia
SMILES,growth (SK-MEL-2 melanoma) [%],growth (EKVX NSCLC) [%],growth (SN12C renal) [%],growth (UO-31 renal) [%],growth (TK-10 renal) [%],growth (ACHN renal) [%],growth (CAKI-1 renal) [%],growth (A498 renal) [%],growth (MOLT-4 leukemia),growth (CCRF-CEM leukemia) [%]
CSCC[C@@H]1C(=O)N(C)[C@H](C(C)(C)C)N1C(=O)c1ccccc1,106,102,104,90.4,106,110,100,126,116%,
CCOC(=O)N[C@H]1CCc2cc(OC)c(OC)c(OC)c2-c2ccc(SC)c(=O)cc21,32.2,31.6,26.8,47,43.7,28.3,19.7,,9.15% (active),21.9
C=CCc1cc(OC)c(O)c(OC)c1,102,101,102,92.5,113,102,97.6,,102%,109
Cc1cccc(-[n+]2noc(N)n2)c1,145,67.9,95.7,49.7,124,46.1,59.6,113,72.8%,
CCCCCCCCCCCCSC1=C(Cl)C(=O)C(OC)=C(OC)C1=O,39.3,37.9,24.5,32.9,43.7,27.7,70.8,77.4,-4.73% (active),
C=CCN1CCCC1=O,161,96.8,94.2,101,90.2,109,95.8,91,93.8%,
ClCC(Cl)[C@@H]1CC2C=CC1C2 (some centres not stated),112,98.3,102,88.7,114,108,100,80.2,114%,
O=C(CCCl)OCCOc1ccccc1,104,109,104,88.5,100,106,102,89,92.1%,
CCCCCCCCCc1ccc(OC(C)=O)cc1,101,108,99.6,95.9,96.3,109,103,70.1,108%,
O=C(NC(=S)N1CC=CCC1)c1ccccc1,84.4,111,88.4,87,94.5,94.3,105,93.1,94.2%,
COc1cc(C(=O)O)c(O)c(C(C)(C)C)c1,106,102,103,92.9,105,109,102,96.3,98.1%,
CC(c1ccccc1)N(C)C (configuration not stated),84,122,99.7,71.4,135,109,96.5,139,84.3%,
CC(=O)Nc1ccc(O)c(C)c1,104,112,102,95.1,93.2,99.4,97.5,,85.2%,95.4
CCN1CCCC(N2c3ccccc3Sc3ccccc32)C1 (configuration not stated),97.4,116,101,79.1,78.8,98.5,101,100,96.3%,
Cc1ccc(C)c(CCO)c1,134,112,99.9,93.7,99.6,107,115,85.8,113%,
CC(C)OCC(CCl)OC(=O)Nc1ccccc1 (configuration not stated),102,104,96.7,80.9,91.7,105,98.2,103,99.9%,
CCOP(=O)(NC(c1ccccc1)c1ccccc1)OCC,109,109,146,84.4,112,103,93,102,106%,

SMILES,growth (SK-MEL-2 melanoma) [%],growth (EKVX NSCLC) [%],growth (SN12C renal) [%],growth (UO-31 renal) [%],growth (TK-10 renal) [%],growth (ACHN renal) [%],growth (CAKI-1 renal) [%],growth (A498 renal) [%],growth (MOLT-4 leukemia),growth (CCRF-CEM leukemia) [%]
CC(C)N(C(=O)c1ccccc1)C(C)C,114,104,107,104,98.2,108,98.5,86.6,111%,
CC(=O)/C(C)=N\OC(=O)Nc1ccccc1,107,95.6,107,80.8,97.5,101,97.8,101,90.4%,
Cc1c(Cl)cccc1NC(=S)NC(=O)c1ccccc1,96,71.6,98.6,85.5,93.5,113,79.4,,83.9%,95.3
C=C(C)[C@@H]1CC[C@]2(CO)CC[C@]3(C)[C@H](CC[C@@H]4[C@@]5(C)CC[C@H](O)C(C)(C)[C@@H]5CC[C@]43C)[C@@H]12,82.1,66.4,47.5,27.8,51,18.3,72.6,,71.1%,75.7
COc1cccc(C(=O)NNC(=O)c2cccc3ccccc23)c1,107,106,108,97,120,106,102,105,98.8%,
Cn1c(=O)c2[nH]c(CCCCC(=O)O)nc2n(C)c1=O,111,131,104,105,98.4,103,106,113,102%,
C=C1C(=O)C2CCN1CC2,105,103,101,89.1,99.9,86.8,92,97.6,78.2%,
CC(C)c1ncc([N+](=O)[O-])n1C,127,126,109,85.3,114,102,94.4,,104%,102
CCCCOC(=O)c1ccccc1O,161,106,107,99.2,115,104,107,129,117%,
C=C1C(=O)C2CCC1C2 (configuration not stated),101,109,104,82.2,109,112,101,93.7,94.7%,
Cc1cc2c3ccc(C)[n+](C)c3ccc2n1C,92.4,20,22.4,27.1,65.6,79.4,58.1,,25.2%,36.7
COc1cccc2c1Cc1ccccc1-2,110,102,108,88.6,134,114,98.3,,113%,104
CCC1CCC(C)NC1 (configuration not stated),115,92.5,106,93.5,97.3,102,102,65.6,105%,
O=C(O)c1c[nH]c2ccccc2c1=O,95.1,103,103,90.6,97.7,102,100,127,90%,
CCOS(=O)(=O)c1ccc([N+](=O)[O-])cc1,102,110,101,88.9,95,103,99,,98.5%,99.2
Nc1nc(N)nc(N2CCCCC2)n1,100,107,102,87.4,91.6,110,104,89.6,107%,
